Source: PubChem BioAssay (Tox21)
Inconclusive results are not listed. Activity calls are given as the source filed them. Unless noted, the call rests on the fitted dose curve; in most records, active means well fitted curve in the direction sought with a large enough effect in the repeat runs; inconclusive means weak or mixed curves; inactive means no such curve, though single readings can be large; an effect the other way counts as inactive or inconclusive.

Legend:
[1] = qHTS assay to identify small molecule agonists of the vitamin D receptor (VDR) signaling pathway - cell viability counter screen (AID 743224); further: series mostly up to about 63 µM; nearly all actives have a fitted effect of over 50% in size
Summary of the method: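 VDR-bla cells, 4 h after plating, exposed to compounds for 16 h at 37C; viability then read in the same wells as CellTiter-Glo luminescence after 30 min at room temperature, following the bla FRET read.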

[2] = qHTS assay to identify small molecule antagonists of the vitamin D receptor (VDR) signaling pathway - cell viability counter screen (AID 743225); further: nearly all actives have a fitted effect of over 50% in size
Summary of the method: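 Luminescent cell viability (CellTiter-Glo) in VDR-bla HEK 293T cells after 16 h compound exposure at 37C in the presence of 3 nM final 1-alpha,25-dihydroxy vitamin D3.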

[3] = qHTS assay to identify small molecule agonists of the NFkB signaling pathway (AID 1159509; active means well fitted curve in the direction sought with a large enough effect in the signal ratio in the repeat runs, not every such curve was filed as active; the % refers to the signal ratio; further: series mostly up to about 61 µM)
Summary of the method: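 ME-180 NFkB-bla, 2,000 cells/well, overnight plating; cpd pinned in DMSO, 5 h 37 C; B/G FRET substrate 1.5 h RT; ex 405, em 460/530 nm.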

[4] = qHTS assay to identify small molecule agonists of the NFkB signaling pathway - cell viability counter screen (AID 1159515; calls by dose curve; further: series mostly up to about 61 µM; nearly all actives have a fitted effect of over 55% in size)
Summary of the method: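 NFkB-bla ME-180 cells, 2,000/well, plated overnight at 37 C; compound added for 5 hr at 37 C. Viability read in the same wells as the bla reporter, by CellTiter-Glo luminescence after 30 min at room temperature.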

[5] = qHTS assay to identify small molecule agonists of the endoplasmic reticulum stress response signaling pathway (AID 1159516; active means well fitted activation curve with a large enough effect in the signal ratio in the repeat runs, not every such curve was filed as active; the % refers to the signal ratio)
Summary of the method: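 CellSensor ESRE-bla HeLa cells, 1,500 per well, plated overnight, then exposed to compounds for 5 hr at 37 C. Beta-lactamase reporter read with LiveBLAzer B/G FRET substrate after 2 hr at room temperature, 405 nm excitation, 460 and 530 nm emission.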

[6] = qHTS assay to identify small molecule agonists of the endoplasmic reticulum stress response signaling pathway - cell viability counter screen (AID 1159517; calls by dose curve;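 further: HeLa cells carrying an ER stress response element beta-lactamase reporter; series mostly up to about 61 µM; nearly all actives have a fitted effect of over 50% in size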)
Summary of the method: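 CellTiter-Glo was added to wells already read for beta-lactamase FRET, and luminescence was recorded 30 min later. Cells: ESRE-bla HeLa, 1,500 per well, compound exposure 5 hr at 37 C.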

[7] = qHTS assay to identify small molecule antagonists of the retinoid-related orphan receptor gamma (ROR-gamma) signaling pathway - cell viability counter screen (AID 1159520); further: nearly all actives have a fitted effect of over 50% in size
Summary of the method: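 Tet-on ROR gamma CHO cells (1,000/well) were plated 4 hr, given compounds in DMSO for 2 hr at 37 C, then induced with 1 uM final doxycycline for 16 hr. Viability was read as ATP by CellTiter-Glo luminescence after 30 min.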

[8] = qHTS assay to identify small molecule agonists of the AP-1 signaling pathway - cell viability counter screen (AID 1159525; calls by dose curve; further: nearly all actives have a fitted effect of over 55% in size)
Summary of the method: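 ME-180 AP-1-bla, 2500 cells/well, Opti-MEM + 0.5% dialyzed FBS; overnight 37 °C; cpd 15-pt titration, 5 h 37 °C; CellTiter-Glo 30 min RT; luminescence read; normalised to TOAB and DMSO controls.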

[9] = qHTS assay to identify small molecule agonists of the AP-1 signaling pathway (AID 1159526; calls by dose curve)
[10] = qHTS assay to identify small molecule antagonists of the retinoid acid receptor (RAR) signaling pathway - cell viability counter screen (AID 1159551); further: nearly all actives have a fitted effect of over 35% in size
Summary of the method: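 C3RL4 RARE-luciferase cells, 1,000/well, incubated overnight, then dosed with compound plus 1 uM retinol (final). After 6 hr at 37 C, viability read by CellTiter-Glo ATP luminescence following 30 min at room temperature.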

[11] = qHTS assay to identify small molecule antagonists of the retinoic acid receptor (RAR) signaling pathway (AID 1159552; further: nearly all actives have a fitted effect of over 50% in size)
Summary of the method: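 Readout: luciferase luminescence, 30 min post-reagent at RT. Setup: C3RL4 RARE reporter cells, compounds plus retinol 1 uM final, 6 hr incubation at 37 C and 5% CO2.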

[12] = qHTS assay to identify small molecule agonists of the retinoic acid receptor (RAR) signaling pathway (AID 1159553)
Summary of the method: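 C3RL4 RARE-luciferase cells were seeded at 1,000/well and grown overnight at 37 C, then exposed to compounds for 6 hr at 37 C, 5% CO2. Luciferase reagent was added and luminescence was read after 30 min at room temperature.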

[13] = qHTS assay to identify small molecule agonists of the RXR signaling pathway - cell viability counter screen (AID 1159529)
Summary of the method: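 Same-well viability check after the LiveBLAzer FRET read: CellTiter-Glo added, luminescence measured after 30 min at room temperature. Reporter HEK 293T cells had been treated with compounds for 16 hr following a 5 hr preincubation.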

[14] = target: Nuclear receptor ROR-gamma (Homo sapiens) (UniProt P51449); experiment: qHTS assay to identify small molecule antagonists of the retinoid-related orphan receptor gamma (ROR-gamma) signaling pathway (AID 1159521)
Summary of the method: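 CHO cells expressing RORγ under a TET-on promoter, luciferase under RORE control. Dox 1 uM final, 16 h; compounds added 2 h prior. Luminescence decrease measured.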

[15] = qHTS assay to identify small molecule antagonists of the estrogen related receptor (ERR) signaling pathway - cell viability counter screen (AID 1224818); further: series mostly up to about 46 µM
Summary of the method: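 ERR cells, 2,000 per well, compound added after 6 h and incubated 17.5 h at 37 C. Viability read by CellTiter-Fluor fluorescence after a further 30 min at 37 C.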

[16] = qHTS assay to identify small molecule antagonists of the estrogen related receptor signaling pathway with the pleiotropic PPARgamma coactivator (PGC) cell viability counter screen (AID 1224822; further: series mostly up to about 46 µM)
Summary of the method: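 PGC/ERR cells rested 6 h, then compound-treated 17.5 h at 37 C. CellTiter-Fluor added for 30 min at 37 C, viability measured by fluorescence intensity.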

Measured: Potency

CCOC(=O)CC(O)(CC(=O)OCC)C(=O)OCC
inactive: [1] | [2] | [3] | [4] | [5] | [6] | [7] | [8] | [9] | [10] | [11] | [12]

C=C[Si](OCC)(OCC)OCC
inactive: [1] | [3] | [4] | [5] | [6] | [7] | [8] | [9] | [13] | [10]

CCc1ccc(C(=O)C(C)CN2CCCCC2)cc1 (stereo unspecified)
inactive: [1] | [2] | [3] | [4] | [5] | [6] | [7] | [8] | [9] | [13] | [10] | [11]

Clc1ccccc1-c1nc(-c2ccncc2)no1
inactive: [1] | [2] | [3] | [4] | [5] | [6] | [7] | [8] | [9] | [13] | [10] | [11]

CCCc1ccc(OC)cc1
inactive: [1] | [2] | [3] | [4] | [5] | [6] | [7] | [9] | [13] | [10] | [11]

CCCC(=O)OCc1ccccc1
inactive: [1] | [2] | [3] | [4] | [5] | [6] | [7] | [9] | [13] | [10] | [11] | [12]

CC(C)(C(=O)O)c1ccc(C(O)CCCN2CCC(C(O)(c3ccccc3)c3ccccc3)CC2)cc1 (stereo unspecified)
inactive: [1] | [2] | [3] | [4] | [5] | [6] | [7] | [14] | [9] | [13] | [10] | [15] | [16]

CCOc1ccc(NC(C)=O)cc1N
inactive: [1] | [2] | [3] | [4] | [5] | [6] | [7] | [9] | [13] | [10] | [11]

CCCCCCC/C=C/C=O
inactive: [1] | [2] | [3] | [4] | [5] | [6] | [7] | [8] | [9] | [10] | [12]

CC(C)(C)c1cc(C=O)cc(C(C)(C)C)c1O
inactive: [1] | [2] | [3] | [4] | [5] | [6] | [7] | [14] | [9] | [13] | [10]

C=CC(C)(O)CC/C=C(/C)CCC=C(C)C (stereo unspecified)
inactive: [1] | [2] | [3] | [4] | [5] | [6] | [7] | [8] | [9] | [13] | [10]
